Hit rate of the full screen: of about 52,000 compounds, about 1,700 (3.3%) were called active. What follows is part of a selection rich in actives, with near analogues and random picks from the rest. Unmarked numbers belong to inactive results. Rule as the data show it: active = survival mostly below about 52% (no sharp cut-off); inactive = mostly above about 56%.
Each compound was assayed on Wild type (assay: growth inhibition of S. aureus wild type versus tarO mutant, primary screen, teichoic acid synthesis inhibitors, RN4220, OD600 (AID 463173)). Conditions: S. aureus RN4220 wild type/DeltatarO growth, OD600, 18 h, active compounds read low, screened at 18.75 µg/mL (by protocol).

Compared with `CCc1ccccc1NC(=O)Cn1cc(S(=O)(=O)N2CCCC2)c(S(=O)(=O)N2CCCC2)c1`, `Cc1ccc2c(c1)C(c1ccccc1)N(C(=O)c1ccc(S(=O)(=O)N3CCCCC3)cc1)CC(=O)N2` (stereo unspecified) is higher in survival: 68% for the first, 86% for the second.

Compared with `CCc1ccccc1NC(=O)CCn1nc(C)c2c(C)n(-c3ccccc3)nc2c1=O`, `CCCn1c(=O)n(-c2ccccc2)c(=O)c2sc3ccccc3c21` is higher in survival: 88% for the first, 93% for the second.

First: Cc1ccc(C(=O)Nc2ccccc2C(=O)OCc2cc(=O)n3nc(C4CC4)sc3n2)cc1
Second: Cc1ccc(OCC(=O)Nc2nnc(S(=O)(=O)N3CCc4ccccc43)s2)cc1
The survival of the first is higher: 87% for the first, 24% for the second.

First: COc1cccc(-n2c(=O)c3cc(OC)c(OC)cc3n(CC(=O)Nc3ccc(F)cc3)c2=O)c1
Second: COc1cc(OC)c(NC(=O)Cn2c(=O)nc(-c3ccccc3)c3ccccc32)cc1Cl
The survival of the first is higher: 73% for the first, 68% for the second.

Going from `Cc1ccc(Cl)cc1N1CCN(C(=O)c2sc3nc4n(c(=O)c3c2C)CCC4)CC1` to `CC(=O)N1CCc2c(sc3c2c(=O)n(-c2cc(Cl)ccc2C)c(=O)n3C)C1`, the survival rises from 75% to 119%.

Going from `CCOC(=O)c1ccc(NC(=O)c2cc3sccc3n2Cc2ccc(Cl)cc2)cc1` to `CCOC(=O)c1cnc2c(ccc3ccccc32)c1Nc1ccc(Cl)cc1`, the survival falls from 87% to 30%.

Compared with `Cc1cccc(C(=O)Nc2nnc(S(=O)(=O)N3c4ccccc4CC3C)s2)c1` (stereo unspecified), `CC1Cc2ccccc2N1S(=O)(=O)c1nnc(NC(=O)c2ccccc2)s1` (stereo unspecified) is lower in survival: 21% for the first, 18% for the second.

Compared with `COc1ccc(OCC(=O)Nc2nnc(S(=O)(=O)N3CCc4ccccc43)s2)cc1`, `O=C(Nc1nnc(S(=O)(=O)N2CCc3ccccc32)s1)c1ccccc1Cl` is lower in survival: 73% for the first, 23% for the second.

Compared with `O=C(Nc1nnc(S(=O)(=O)N2CCCc3ccccc32)s1)c1ccccc1`, `O=C(Nc1nnc(S(=O)(=O)N2CCc3ccccc32)s1)c1ccccc1` is lower in survival: 31% for the first, 19% for the second.

First: Cc1cccc(C(=O)Nc2nnc(S(=O)(=O)N(C)Cc3ccccc3)s2)c1
Second: CN(Cc1ccccc1)S(=O)(=O)c1nnc(NC(=O)c2ccccc2)s1
The survival of the first is lower: 29% for the first, 35% for the second.

Going from `O=C(Nc1nnc(S(=O)(=O)N2CCCc3ccccc32)s1)c1ccc(Cl)cc1` to `Cc1ccc(C(=O)N2CCN(c3ccccc3F)CC2)cc1NC(=O)c1nsc2ccccc12`, the survival rises from 19% to 87%.

Compared with `Cc1nnc(N2C(=O)c3oc4ccccc4c(=O)c3C2c2ccc(F)cc2)s1` (stereo unspecified), `CC(C)c1ccc(NC(=O)CN2C(=O)C3(SCC(=O)N3c3ccc(F)cc3)c3ccccc32)cc1` (stereo unspecified) is lower in survival: 79% for the first, 58% for the second.

Compared with `O=c1cccc2n1CC1CC(C2)N(c2nc(N3CCCCC3)nc(N3CCCCC3)n2)C1` (stereo unspecified), `O=C(NCCCN1CCCCCC1)c1ccc2c(c1)sc1nc(-c3ccccc3)cn12` is lower in survival: 104% for the first, 38% for the second.

First: COc1ccc(CNCc2ccc3c(c2)n(C)c(=O)n3C)cc1
Second: COc1ccc(Oc2nc3c(c(=O)n(C)c(=O)n3C)n2Cc2ccccc2Cl)cc1
The survival of the first is higher: 90% for the first, 75% for the second.

First: COc1cc(NC(=O)C(CC(C)C)NS(=O)(=O)c2ccc3c(c2)oc(=O)n3C)c(C(=O)O)cc1OC (stereo unspecified)
Second: COc1ccccc1CNC(=O)C1CCCN(S(=O)(=O)c2ccc3c(c2)oc(=O)n3C)C1 (stereo unspecified)
The survival of the first is higher: 124% for the first, 92% for the second.

Going from `Nc1cccc2c1C(=O)N(CC(=O)O)C2=O` to `CCOC(=O)c1cnc2c(CC)cccc2c1NCCO`, the survival rises from 104% to 116%.

Compared with `Cc1ccccc1CNC(=O)Cn1ncn2nc(-c3cccs3)cc2c1=O`, `CCCCNC(=O)c1nn(-c2ccc(C)cc2)c(=O)c2c1c1ccccc1n2C` is lower in survival: 120% for the first, 79% for the second.

Compared with `CCOc1ccc(S(=O)(=O)NCC(c2ccco2)S(=O)(=O)c2ccc(F)cc2)cc1` (stereo unspecified), `CCOc1ccc(NC(=O)CC2Nc3cccc4cccc(c34)NC2=O)cc1` (stereo unspecified) is lower in survival: 90% for the first, 63% for the second.

Compared with `O=C(CSc1nc2cc3ccccc3cc2[nH]1)Nc1ccc(F)cc1`, `CCOC(=O)c1cnc2c(ccc3ccccc32)c1Nc1cccc(OC)c1` is lower in survival: 76% for the first, 68% for the second.

First: CN(Cc1ccco1)C(=O)c1ccc2c(c1)N(Cc1ccccc1F)C(=O)c1ccccc1S2
Second: Cc1ccc(CN(Cc2ccco2)C(=O)COc2ccccc2C)cc1
The survival of the first is higher: 115% for the first, 83% for the second.

First: Cc1oc2ncn(CC(C)C)c(=O)c2c1C(=O)N1CCN(c2ccc(F)cc2)CC1
Second: CCc1ccc(N2CCn3c2nc2c3c(=O)n(C/C=C/c3ccccc3)c(=O)n2C)cc1
The survival of the first is lower: 57% for the first, 79% for the second.

`CC1CCCN(S(=O)(=O)c2ccc(S(=O)(=O)N(Cc3cccs3)Cc3cccs3)cc2)C1` (stereo unspecified) and `CCCCOc1ccc(S(=O)(=O)N2CCN(c3ccccc3OCC)CC2)cc1` are the same in survival: 112% for the first, 112% for the second.

First: O=c1[nH]c2cc3c(cc2cc1CN(CCN1CCOCC1)C(=S)Nc1ccccc1)OCCO3
Second: COc1cccc(Cn2cc(C(=O)c3ccccc3)c(=O)c3cc4c(cc32)OCO4)c1
The survival of the first is higher: 109% for the first, 84% for the second.

First: CCOc1ccc(-c2nonc2NC(=O)c2oc3c(C)c(C)ccc3c2C)cc1OCC
Second: CCOc1cc(C(=O)Nc2ccc(-c3nnc4n3CCCCC4)cc2)cc(OCC)c1OCC
The survival of the first is lower: 82% for the first, 88% for the second.

Compared with `COC(=O)Cn1c(SCCOc2ccccc2Cl)nc2ccccc21`, `COC(=O)Cn1c(SCCOc2ccccc2OC)nc2ccccc21` is higher in survival: 81% for the first, 91% for the second.

Compared with `Cn1c(=O)c2c(nc(Oc3ccccc3)n2Cc2c(Cl)cccc2Cl)n(C)c1=O`, `Cc1ccccc1Nc1nc(N)c(C(=O)c2ccccc2Cl)s1` is higher in survival: 73% for the first, 101% for the second.

Going from `Cc1cc(C)cc(Oc2nc3c(C)cccn3c(=O)c2/C=C(\C#N)c2nc3ccccc3[nH]2)c1` to `CCOC(=O)c1cnc2c(ccc3ccccc32)c1Nc1ccccc1O`, the survival rises from 69% to 74%.

Compared with `CCCCN(CC)CCCNC(=O)c1ccc2c(c1)NC(=O)CN2C`, `CCCN1CCN(CCCNC(=O)c2ccc3c(c2)sc2nc(-c4ccc(OCC)cc4)cn23)CC1` is lower in survival: 57% for the first, 36% for the second.

First: CCN1CCN(CCCNC(=O)c2ccc3c(c2)sc2nc(-c4ccc(OC)cc4)cn23)CC1
Second: CCCN1CCN(CCCNC(=O)c2ccc3c(c2)sc2nc(-c4ccc(OC)cc4)cn23)CC1
The survival of the first is higher: 82% for the first, 81% for the second.

First: O=C(CSCc1ccccc1Cl)NCc1ccc(Cl)c(Cl)c1
Second: CCOC(=O)c1cnc2c(ccc3ccccc32)c1Nc1cccc(Cl)c1
The survival of the first is higher: 148% for the first, 23% for the second.

First: COc1ccc(C(=O)Nc2ccc(-c3nnc4n3CCCCC4)cc2)cc1OC
Second: CCOC(=O)c1cnc2ccccc2c1NCCc1ccc(OC)c(OC)c1
The survival of the first is higher: 65% for the first, 53% for the second.

Compared with `COc1cccc(C(=O)c2sc(Nc3ccc(F)c(Cl)c3)nc2N)c1`, `CCOC(=O)c1cnc2c(OC)cccc2c1Nc1cccc(O)c1` is higher in survival: 65% for the first, 73% for the second.

Compared with `COc1cc(OC)c(NC(=O)CSc2nccn2C)cc1Cl`, `CCOC(=O)c1cnc(NCc2ccc(OC)cc2OC)c2ccccc12` is higher in survival: 75% for the first, 117% for the second.

Going from `Nc1nonc1-c1nc2ccccc2n1Cc1ccc(Br)cc1` to `CCOC(=O)c1cnc2c(ccc3ccccc32)c1Nc1ccccc1OC`, the survival falls from 93% to 69%.

First: CCOC(=O)c1cnc2c(Cl)c(Cl)ccc2c1Nc1ccc(N(C)C)cc1
Second: CCOc1ccc(NC(=O)CC2C(=O)N(c3ccccc3)C(=O)N2C2CCCCC2)cc1 (stereo unspecified)
The survival of the first is higher: 80% for the first, 69% for the second.

Going from `CCN1C(=O)SC(CC(=O)O)C1=O` (stereo unspecified) to `CCCCc1nn2c(=O)cc(COC(=O)C3CCCCC3)nc2s1`, the survival falls from 99% to 70%.

Going from `Cc1cccc(C(=O)N2CCc3cc(CNC(=O)c4ccnn4C)ccc32)c1` to `C#CCSc1nc(-c2ccccc2)cc(-c2ccccc2)c1C#N`, the survival falls from 90% to 70%.

`CN(Cc1ccccc1)S(=O)(=O)c1nnc(NC(=O)c2cccc(Cl)c2)s1` was tested, and the survival was -1% (active).
For `O=C(COc1ccc(Cl)cc1)Nc1nnc(S(=O)(=O)N2CCc3ccccc32)s1`, the survival was 12% (active).
`O=C(Nc1nnc(S(=O)(=O)N2CCCc3ccccc32)s1)c1cccc(Cl)c1` was tested, and the survival was 6% (active).
`CC1Cc2ccccc2N1S(=O)(=O)c1nnc(NC(=O)c2cccc(F)c2)s1` (stereo unspecified) was tested, and the survival was 10% (active).
With `O=C(Nc1nnc(S(=O)(=O)N2CCc3ccccc32)s1)c1cccc(Cl)c1` the survival was 12% (active).
For `CCn1c(SCCOc2ccccc2F)nc2ccccc21`, the survival was -1% (active).
With `CCCCC(CC)Cn1c(Oc2ccccc2)nc2c1c(=O)n(C)c(=O)n2C` (stereo unspecified) the survival was -2% (active).
With `CCOc1ccc(-c2cn3c(n2)sc2cc(C(=O)NCCCN4CCCCC4)ccc23)cc1` the survival was -1% (active).
For `CCOc1ccc(-c2cn3c(n2)sc2cc(C(=O)NCCCN4CCCCCC4)ccc23)cc1`, the survival was -1% (active).
In the case of `COc1ccc(C(=O)Nc2ccc(-c3nnc4n3CCCCC4)cc2)cc1`, the survival is reported as -3% (active).
`CCOc1ccc(Nc2nc(N)c(C(=O)c3ccccc3Cl)s2)cc1` was tested, and the survival was -2% (active).
With `CCOC(=O)c1cnc2c(ccc3ccccc32)c1Nc1ccc(OC)c(OC)c1` the survival was 5% (active).
In the case of `CCOC(=O)c1cnc2c(ccc3ccccc32)c1Nc1ccc(C(C)=O)cc1`, the survival is reported as 0% (active).
In the case of `CCOC(=O)c1cnc2c(ccc3ccccc32)c1Nc1ccc(OCC)cc1`, the survival is reported as -2% (active).
For `CCOC(=O)c1cnc2c(C)cccc2c1Nc1ccc(OC(C)C)cc1`, the survival was 3% (active).
For `CCOC(=O)c1cnc2c(ccc3ccccc32)c1Nc1ccc(N(C)C)cc1`, the survival was 0% (active).
`CCOC(=O)c1cnc2c(ccc3ccccc32)c1Nc1ccc(OC)cc1OC` was tested, and the survival was 6% (active).

From PubChem BioAssay AID463173 (ICCB-Longwood Screening Facility, Harvard Medical School, 2010)
